High-throughput results as filed in PubChem BioAssay.
Most compounds without a hit are left out; they make up all but 2.9% or so of the library.
CRFBP-R2 agonist – CRF-BP/CRF-R2 complex agonism; HEK293 CRF-R2/CRF-BP, calcium dye fluorescence (FLIPR); percent of saturating CRF peptide response; activation, % at 13.2 µM; hit rate 0.46% among 350,000; AID 588473;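 active = activation of at least 50%, plus an integration ratio under a set limit after plate pattern correction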;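 also: plate controls were neutral control wells without compound for no effect and CRF at EC100 for full effect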
MEKK2 mut-MEK5 – signal of MEK5 binding to mutant human MEKK2 PB1 domain | bead flow cytometry, Alexa488-MEK5 binding to MEKK2 mutant | hit rate 0.35% among 290,000 | percent response, % at 10 µM; in the data active = percent response above about 24%, passing the limit was not always enough
MEKK3 PB1 HTS – modulators (inhibitors or enhancers) of MEK5 binding to human MEKK3 PB1 domain | bead-based flow cytometry, Alexa488-MEK5 binding to MEKK3; actives lie on both sides; 0 = blocked by unlabeled MEK5, 100 = vehicle | binding response (% of control), % at 10 µM | hit rate 1.4% among 290,000;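 active = binding response more than 3 SD above or below the average of its plate-row segment, actives on both sides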;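 also: Alexa488 bead fluorescence after subtracting the streptavidin-only scavenger bead signal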
MEKK2wt PB1 HTS – raises or lowers MEK5 binding to wildtype human MEKK2 PB1 domain; AID 1531; binding response (% of control), % at 10 µM; hit rate 1.1% among 290,000; bead flow cytometry, Alexa488-MEK5 binding to MEKK2 WT; actives lie on both sides; in the data active = binding response below about 67% or above about 130%
ABCB6 inh MLPCN – inhibitors of human ABC transporter ABCB6; Q9NP58; K562-ABCB6 porphyrin accumulation, flow cytometry, 1 h; active compounds read low; fluorescence ratio to DMSO, % at 10 µM; hit rate 0.19% among 360,000; AID 602162;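 active = fluorescence ratio to DMSO below 75%, the collection mean minus 3 SD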;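 also: signal is porphyrin accumulated inside mitochondria; 100% equals median channel fluorescence of DMSO control wells; lower ratio means ABCB6 inhibition with less porphyrin fluorescence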
Target sequence (Q9NP58 whole entry, looked up): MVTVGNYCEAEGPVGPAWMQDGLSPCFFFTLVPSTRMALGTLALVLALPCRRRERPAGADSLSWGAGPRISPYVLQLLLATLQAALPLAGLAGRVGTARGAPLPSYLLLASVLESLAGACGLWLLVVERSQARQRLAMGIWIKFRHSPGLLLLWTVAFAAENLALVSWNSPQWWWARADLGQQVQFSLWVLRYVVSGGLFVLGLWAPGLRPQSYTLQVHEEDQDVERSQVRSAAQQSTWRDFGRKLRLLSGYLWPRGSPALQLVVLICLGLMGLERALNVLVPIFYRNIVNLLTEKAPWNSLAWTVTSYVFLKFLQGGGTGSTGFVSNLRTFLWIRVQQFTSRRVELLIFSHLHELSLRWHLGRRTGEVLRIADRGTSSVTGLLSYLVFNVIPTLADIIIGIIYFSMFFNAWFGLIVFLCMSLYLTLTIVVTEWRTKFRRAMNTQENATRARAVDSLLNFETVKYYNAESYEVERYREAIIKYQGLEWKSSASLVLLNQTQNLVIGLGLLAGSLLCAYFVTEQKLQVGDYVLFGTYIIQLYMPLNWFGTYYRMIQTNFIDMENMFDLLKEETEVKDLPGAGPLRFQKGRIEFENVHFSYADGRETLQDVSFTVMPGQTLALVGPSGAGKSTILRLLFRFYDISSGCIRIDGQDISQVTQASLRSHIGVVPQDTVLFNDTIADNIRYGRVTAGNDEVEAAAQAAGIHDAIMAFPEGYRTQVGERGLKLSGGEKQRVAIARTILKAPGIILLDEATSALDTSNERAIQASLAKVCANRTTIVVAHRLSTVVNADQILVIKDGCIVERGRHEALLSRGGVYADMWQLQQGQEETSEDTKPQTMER
CRFR2-BP antag – blocks CRF-induced signaling of the CRF-BP/CRF-R2 complex; HEK293 CRF-R2/CRF-BP, CRF-induced calcium fluorescence; inhibition, % at 11.8 µM; hit rate 0.59% among 350,000;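 active = inhibition of the ligand-induced calcium signal above about 50% at the single tested concentration, limit read from the data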
MEKK2wt confirm – raises or lowers MEK5 binding to wildtype human MEKK2, retest; shares compounds with MEKK3 PB1 HTS; bead flow cytometry, Alexa488-MEK5 binding to MEKK2 WT; actives lie on both sides; binding response (% of control), % at 10 µM; hit rate 2.4% among 5,900; AID 1892; in the data active = binding response below about 16% or above about 210%; inactive = in between
MEKK2mut confirm – signal of MEK5 binding to mutant human MEKK2, retest. AID 1893. shares compounds with MEKK3 PB1 HTS. bead flow cytometry, Alexa488-MEK5 binding to MEKK2 mutant. percent response, % at 10 µM. hit rate 2% among 5,900; in the data active = percent response mostly above about 71%, no sharp cut-off; inactive = mostly below about 38%;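 also: higher means compound restores mutant binding toward wildtype level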
MEKK3 confirm – MEKK3-MEK5 PB1 inhibition, single concentration confirmation | shares compounds with MEKK3 PB1 HTS | bead flow cytometry, Alexa488-MEK5 binding to MEKK3; active compounds read low | binding response (% of control), % at 10 µM | hit rate 1.8% among 5,900 | AID 1894;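 active = binding response below 72% of control, or above a set upper limit, though filed actives all read lower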;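 also: 100% = DMSO only wells and 0% = binding blocked by excess unlabeled MEK5; lower values mean stronger disruption of MEK5 binding to MEKK3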
* hit, by the source's call; x = not tested or not shown; [ ] = remark or other dose.

SMILES	CRFBP-R2 agonist	MEKK2 mut-MEK5	MEKK3 PB1 HTS	MEKK2wt PB1 HTS	ABCB6 inh MLPCN	CRFR2-BP antag	MEKK2wt confirm	MEKK2mut confirm	MEKK3 confirm
CCOC(=O)c1c(C)[nH]c(C(=O)OCc2nc3ccsc3c(=O)[nH]2)c1C	-1.1	x	x	x	100.0	-5.8	x	x	x
CCOC(=O)c1ccc(NC(=S)NN2CCN(C)CC2)cc1	-0.8	-6.0	41.0*[inhibitor]	58.0	101.0	3.6	98.0	-3.0	99.0
Cc1cccc(S(=O)(=O)NC(Cc2c[nH]c3ccccc23)C(=O)O)c1 (stereo not given)	2.7	0.0	131.0*	109.0	99.0	-6.8	98.0	0.0	100.0
COc1ccc(C(CCN2CCCC2)c2c(O)cc(OC)cc2OC)cc1 (stereo not given)	0.8	9.0	117.0	149.0*	99.0	-5.9	158.0	31.0	108.0
CC(OC(=O)c1cccc(-n2cnnn2)c1)C(=O)Nc1ccc(F)cc1Cl (stereo not given)	-1.2	x	x	x	94.0	3.5	x	x	x
O=C(/C=C/c1ccc(Cl)cc1)Nc1ccc(CN2CCOCC2)cc1	0.0	31.0	106.0	140.0*	107.0	-4.3	111.0	3.0	102.0
Cc1cc(NC(=O)c2sc(Nc3cccc(C(F)(F)F)c3)nc2N)no1	0.4	9.0	140.0*	128.0	94.0	-38.4	105.0	8.0	104.0
Cc1ccc(S(=O)(=O)N2C[C@H]3[C@H]4C(=O)N(Cc5ccccc5)C(=O)[C@H]4CC(=O)[C@H]3[C@@H]2c2cccc3ccccc23)cc1	x	x	x	x	100.0	x	x	x	x
CC(C)CNC(=O)COC(=O)c1ccc(F)cc1Cl	-0.3	-10.0	73.0*[inhibitor]	83.0	98.0	-12.4	106.0	7.0	108.0
Cc1ccc(OCc2nnc(SCc3cc(=O)[nH]c4ccccc34)o2)cc1	0.1	-2.0	100.0	98.0	93.0	-20.1	x	x	x
CCn1cc(C(=O)O)c(=O)c2cc(F)c(N3CCN(C(=S)NC(=O)c4ccc(Br)cc4)CC3)cc21	-1.1	54.0*	59.0*[inhibitor]	85.0	83.0	-12.9	-1.0*[inhibitor]	-2.0	99.0
CCN(CC)c1ccc(/C=C(/C#N)c2nc3ccc(C)cc3[nH]2)c(OC(C)C)c1	175.9*	95.0*	115.0	78.0	745.0	-180.4	91.0	-18.0	89.0
CCCCCCCCCCCCCCCC[n+]1ccc(C(N)=O)cc1	18.8	1.0	106.0	139.0*	98.0	5.3	157.0	31.0	104.0
O=C(/C=C/c1cccs1)N1CCN(c2ccc(F)cc2)CC1	1.1	-30.0	76.0	62.0*[inhibitor]	94.0	-5.7	100.0	0.0	100.0
COc1ccc(NC2CCCN(C(=O)c3ccc(C)c(N4CCNC4=O)c3)C2)cc1 (stereo not given)	-0.5	3.0	105.0	104.0	93.0	-3.6	x	x	x
Cc1cc2nc(-c3ccc(SCC(=O)Nc4ccc(S(=O)(=O)N5CCCC5)cc4)nc3)[nH]c2cc1C	5.5	1.0	132.0*	105.0	101.0	29.8	94.0	0.0	98.0
Cn1c(N)c(C(=O)COC(=O)CNC(=O)c2ccccc2Cl)c(=O)n(C)c1=O	-0.6	x	x	x	105.0	6.4	x	x	x
CC(=O)C1=C(C)NC(SCC(N)=O)=C(C#N)C1c1sccc1C (stereo not given)	2.8	-12.0	76.0*[inhibitor]	84.0	103.0	-6.8	110.0	7.0	107.0
COc1cc(Br)c(-c2sc(Nc3ccccc3)n[n+]2-c2ccc(F)cc2)cc1OC	-1.6	34.0*	104.0	133.0	96.0	-6.4	149.0	32.0	103.0
O=C1c2ccccc2S(=O)(=O)c2cc(N3CCOCC3)ccc21	17.7	-5.0	82.0*[inhibitor]	88.0	95.0	-5.2	98.0	-7.0	99.0
CC(=O)N(C)C1=C(N2CCOCC2)C(=O)c2ccccc2C1=O	-2.3	-5.0	90.0	90.0	90.0	26.4	x	x	x
Cc1ccc(CSCC(=O)N2CCN(c3ccccc3)CC2)cc1	-0.3	0.0	131.0*	106.0	100.0	13.4	107.0	-1.0	107.0
COc1ccc(OCC(O)CN2CCC(CN3C(=O)c4cccc5cccc(c45)C3=O)CC2)cc1 (stereo not given)	-4.5	x	x	x	89.0	-2.5	x	x	x
COc1ccc(CNCc2cn(-c3cccc(F)c3)nc2-c2ccc(C)o2)cc1	1.4	26.0	101.0	168.0*	99.0	-20.2	172.0	31.0	109.0
COc1ccc(NC(=O)CNCc2ccc(Cl)cc2)cc1S(=O)(=O)N1CCOCC1	0.0	x	x	x	95.0	3.3	x	x	x
SMILES	CRFBP-R2 agonist	MEKK2 mut-MEK5	MEKK3 PB1 HTS	MEKK2wt PB1 HTS	ABCB6 inh MLPCN	CRFR2-BP antag	MEKK2wt confirm	MEKK2mut confirm	MEKK3 confirm
CCOC(=O)N1CCN(c2nc3ccc(C(=O)c4ccccc4)cc3n3cnnc23)CC1	-0.4	2.0	101.0	99.0	99.0	-12.5	x	x	x
O=C(NCCN1C(=O)S/C(=C\c2ccc(Cl)cc2Cl)C1=O)C1=COCCO1	-0.5	x	x	x	94.0	1.2	x	x	x
CN1C(=O)/C(=C/c2cccc(Cl)c2)Sc2ccc(C(=O)N3CCCC3)cc21	-1.4	1.0	102.0	106.0	x	-14.3	x	x	x
Cc1cc(N2CCCC2)nc(-c2ccccc2O)n1	-1.2	10.0	100.0	108.0	112.0	24.9	x	x	x
COc1ccc(/C=N/NC(=O)c2ccc(O)cc2)cc1CN1CCCc2ccccc21	0.3	24.0	97.0	44.0*[inhibitor]	91.0	12.0	88.0	-9.0	103.0
O=C(Nc1ccccc1)c1ccc(NCc2cccnc2)c(S(=O)(=O)N2CCOCC2)c1	1.4	7.0	123.0*	129.0	101.0	-1.9	100.0	-4.0	97.0
CC(Sc1nc2ccccc2o1)C(=O)O (stereo not given)	0.4	-21.0	-3.0*[inhibitor]	-39.0*[inhibitor]	92.0	-1.2	103.0	3.0	104.0
O=C(C[n+]1cc(-c2ccc(Cl)c(Cl)c2)n2c1CCC2)OCc1ccccc1	-2.0	1.0	155.0*	123.0	99.0	7.3	109.0	3.0	97.0
COc1ccc(C(=O)N2CCN(Cc3ccc4c(c3)OCO4)CC2)cc1OC	-2.1	12.0	98.0	109.0	89.0	10.2	x	x	x
O=C(Nc1cccc2c1CCCC2)c1ccccc1Br	0.5	5.0	106.0	103.0	90.0	5.0	x	x	x
